From PubChem BioAssay
DT40 TDP1 no CPT = qHTS for Inhibitors of human tyrosyl-DNA phosphodiesterase 1 (TDP1): qHTS in cells in absence of CPT; actives 15% (n = 420,000); AID 686978, 2013; DT40 Tdp1-/- hTDP1 cells, no CPT, ATP luminescence, 48 h; Potency, µM (series often up to 46.2 µM), inactives show at the top dose activity change, negative = growth inhibition, most hits filed as inhibitors; further: potency means the concentration at half of the fitted maximal effect; nearly all actives have a fitted effect of over 55% in size
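Growth of hTDP1-complemented DT40 Tdp1-knockout cells is measured by ATP luminescence after at least 48 hr compound exposure at 37 °C, with DMSO substituting for the 20 nM CPT used in the parallel screen.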
IL1B secr inh = blocks inflammasome-driven IL-1 beta release; THP-1 LPS/ATP IL-1B secretion, AlphaLISA, 16 h; hits give low values; activity change, % at 57.5 µM; actives 4.7% (n = 360,000); in the data active means activity change below about -50%; inconclusive means mostly about -30% to -49%
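Secreted IL-1B measured by AlphaLISA bead assay after 16 h compound exposure of THP-1 cells; compounds (final up to 57.5 uM) added 1 h before LPS (250 ng/mL) and ATP (1.25 mM) stimulation; lower signal means less secretion.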
DT40 TDP1 CPT = DT40-hTDP1 cell growth loss with CPT; chicken DT40 Tdp1-/-;hTDP1 cells + 20 nM CPT, ATP luminescence, 48 h; Potency, µM (top dose mostly 46.2 µM), without a hit: at the highest dose activity change, negative = growth inhibition, usual class: inhibitors; actives 12% (n = 420,000); AID 686979; further: potency means the concentration at half of the fitted maximal effect; nearly all actives have a fitted effect of over 55% in size
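Chicken DT40 Tdp1-/- cells stably complemented with human TDP1 were seeded at 400 cells/well in medium containing 20 nM camptothecin, exposed to pin-transferred compounds, and grown at 37 °C for at least 48 hr. Viability was read as ATP luminescence.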
TDP1 inh = blocks human tyrosyl-DNA phosphodiesterase 1; Q9NUW8; recombinant TDP1, AlphaScreen DNA substrate cleavage; Potency, µM (series often up to 130 µM), inactives show at the highest dose activity change, negative = inhibition, usual class: inhibitors; actives 0.28% (n = 350,000); AID 485290; further: potency means the concentration at half of the fitted maximal effect; nearly all actives have a fitted effect of over 40% in size
Target sequence (Q9NUW8 whole entry, looked up): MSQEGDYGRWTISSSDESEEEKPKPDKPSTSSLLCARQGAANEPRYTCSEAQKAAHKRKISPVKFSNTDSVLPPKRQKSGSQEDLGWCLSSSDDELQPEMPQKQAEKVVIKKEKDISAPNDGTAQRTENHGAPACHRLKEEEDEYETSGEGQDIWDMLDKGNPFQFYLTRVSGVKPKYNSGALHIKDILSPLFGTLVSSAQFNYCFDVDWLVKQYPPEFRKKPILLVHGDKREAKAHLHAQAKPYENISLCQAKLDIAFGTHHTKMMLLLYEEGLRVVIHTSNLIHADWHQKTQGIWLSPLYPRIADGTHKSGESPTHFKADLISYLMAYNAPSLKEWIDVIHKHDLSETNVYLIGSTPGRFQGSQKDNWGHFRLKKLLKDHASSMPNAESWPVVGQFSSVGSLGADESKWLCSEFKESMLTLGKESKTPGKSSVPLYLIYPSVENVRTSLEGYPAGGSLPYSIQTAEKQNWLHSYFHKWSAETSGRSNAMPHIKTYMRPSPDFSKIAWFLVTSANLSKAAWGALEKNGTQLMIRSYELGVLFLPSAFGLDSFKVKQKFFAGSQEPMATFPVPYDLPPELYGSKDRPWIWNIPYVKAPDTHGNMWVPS
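Steps: enzyme plus compound, 15 min RT; add biotin/phosphotyrosine-FITC oligonucleotide (15 nM final), react 5 min; add donor/acceptor beads (10 ug/ml final), 10 min; read AlphaScreen. Tdp1 at 1 nM final.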
ELG1 DNA repair = blocks ELG1-dependent DNA repair in HEK293T cells; AID 504467; Potency, µM (doses to about 46.1 µM), inactives show at the highest dose activity change, negative = inhibition, actives largely listed as inhibitors; HEK293T ELG1-luciferase reporter, luminescence, 16 h; DNA damage induced by 5-fluorouridine; actives 2.3% (n = 330,000); further: potency means the concentration at half of the fitted maximal effect; nearly all actives have a fitted effect of over 55% in size
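5-Fluorouridine DNA damage + compound/DMSO, 2,000 cells/well, 16 h, 37 °C/5% CO2. ONE-Glo, 30 min RT, luminescence. Readout = decrease in reporter signal.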
Giardia killer = Giardia lamblia killing | Giardia lamblia trophozoite viability | activity change, % at 7.66 µM, hits read low | actives 0.15% (n = 340,000); in the data active means activity change below about -80%; inconclusive means between about -30% and that limit;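 further: parasites exposed to compound for two days anaerobically before the ATP read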
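Killing of trophozoites was scored by loss of ATP luminescence after a 48 hrs anaerobic exposure to compounds at 37 deg C, using 100 cells per well.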
Active calls of the source: *; ? = inconclusive; . = not tested or not shown; [ ] = another dose, or the depositor's remark. An excerpt weighted towards active compounds, which were near 19% of everything screened. Unless noted, the call rests on the fitted dose curve; in most records, active means well fitted curve in the direction sought with a large enough effect; inconclusive means small, poorly fitted or top-dose-only effect, or another doubt; inactive means no such curve, though single readings can be large; an effect the other way counts as inactive or inconclusive. On the % scale 0 is the no-effect control and ±100 the full control effect.

SMILES | DT40 TDP1 no CPT | IL1B secr inh | DT40 TDP1 CPT | TDP1 inh | ELG1 DNA repair | Giardia killer
Cc1nc2ccccc2c(=O)n1/N=C/c1c(O)ccc2oc3c(c12)CCCC3 | 18µM* | 31 | 21µM* | 6% | ? | -4
COc1cc(OC)c2c(C)cc(=O)oc2c1C(CCN1CCN(c2ccccc2)CC1)c1ccc2c(c1)OCO2 (stereo not given) | 21µM* | 48 | 5.2µM* | 11% | ? | 28
O=C(NCCc1nnc2ccc(SCC(=O)N3CCCC3)nn12)c1ccc(F)cc1 | 24% | 0 | -4% | 5%[56.1 µM] | -6% | 14
COc1ccccc1/C=C/C(=O)OCC(=O)Nc1cc(C(F)(F)F)ccc1N1CCOCC1 | 2.6µM* | 35 | 4.1µM* | -3% | ? | -3
CCOC(=O)C1CCCN(CC(=O)/C=C2/N(C)c3ccccc3C2(C)C)C1 (stereo not given) | 13µM* | -9 | ? | 0% | -17% | 1
Cc1ccc2ncnc(Nc3ccccc3)c2c1 | ? | -3 | -22% | -5% | -25% | 19
Cc1ccccc1Cn1cc(NC(=O)c2cc3nc(-c4ccco4)cc(C(F)(F)F)n3n2)cn1 | ? | -5 | ? | 4% | 6.5µM* | 11
O=C(O)COc1ccc(OCCNC[C@H](O)COc2ccccc2)cc1 | -9% | . | -2% | 6% | . | .
COc1ccc(NC(=O)COc2ccc(N(C)S(=O)(=O)c3ccc(C)cc3)cc2)cc1 | ? | ? | ? | -3% | ? | -17
CCCc1c(-c2cccc(Br)c2)ncn1Cc1cccc(-c2ccccc2)c1 | 21µM* | 20 | 16µM* | . | . | .
Cc1ccc(NC(=O)CCc2nc3sc4c(c3c(=O)[nH]2)CCCC4)nc1 | -28% | 24 | 3% | -13% | 14% | -7
CCc1nc2ccc(C(=O)Nc3ccc(OC)c(OC)c3)cn2c1N(C)Cc1ccc(N(C)C)cc1 | ? | 8 | ? | . | . | .
CCN1CCN(c2ccc(NC(=O)COc3ccc([N+](=O)[O-])cc3)cc2)CC1 | ? | 0 | ? | 3% | 13% | -4
Cc1cc(O)c(/C=N/OCc2ccc(Cl)cc2Cl)c(=O)o1 | ? | -12 | 15µM* | 3% | -15% | -15
CCCCCn1nc(C(=O)OCc2nnc(-c3ccccc3)o2)c2ccccc2c1=O | 0% | 6 | 19% | . | 12% | 1
N=C1C(c2nc3ccccc3s2)=C(O)CN1Cc1ccccc1 | 4.6µM* | 0 | 7.3µM* | 6% | 4% | 12
Cc1ccc(NC(=S)N/N=C2\CCCCC2C)cc1 (stereo not given) | 9.2µM* | 4 | 5.2µM* | 8% | 10% | 3
CC1CCCN(S(=O)(=O)c2ccc(C(=O)Nc3nnc(-c4ccco4)o3)cc2)C1 (stereo not given) | 7.3µM* | 28 | 8.2µM* | 5% | ? | 2
Cc1ccc(-c2nnn3c2nc(N2CCC(C)CC2)c2ccccc23)cc1 | -20% | . | 3% | -6% | . | .
O=C1C[C@H](c2ccccc2)[C@@H](c2ccc(Br)cc2)O1 | . | . | . | 4%[21 µM] | . | .
CCn1c2ccccc2c2cc(NC(=O)CSc3nnc(-c4ccccc4)o3)ccc21 | 21µM* | ? | 9.2µM* | 9% | -12% | -16
Cc1ccccc1C(=O)Nc1ccnn1C1CCN(C(=O)C2CCOC2)CC1 (stereo not given) | 5% | 12 | 5% | 3% | -4% | 11
O=C(NC(Cc1c[nH]c2ccccc12)C(=O)Nc1ccc(OC(F)(F)F)cc1)c1cccs1 (stereo not given) | ? | -68* | ? | 3% | -5% | 9
CCCS(=O)(=O)c1nc(S(=O)(=O)c2ccc(C)cc2)c(NCC(C)C)s1 | 21µM* | . | ? | 8% | . | .
CCN(CC)c1nc(C)nc2c1cnn2CCc1ccccc1 | 15µM* | ? | ? | -1% | ? | 8
SMILES | DT40 TDP1 no CPT | IL1B secr inh | DT40 TDP1 CPT | TDP1 inh | ELG1 DNA repair | Giardia killer
COc1ccc(C2=NOC(Cn3nc(C(=O)O)cc3-c3ccccc3)C2)cc1 (stereo not given) | -5% | -1 | -1% | . | -7% | 39
COc1ccc(C(=O)Nc2cc(C)nn2-c2ccc(F)cc2)cc1 | -28% | -1 | -7% | 4% | -8% | -8
CC(NC(=O)CCCN1C(=O)CCn2nc(-c3cn(C)c4ccccc34)cc21)c1ccccc1 (stereo not given) | 23µM* | . | ? | 8% | . | .
Nc1sc(-c2ccccc2)cc1-c1n[nH]c(=S)n1C1CCCCC1 | 2.6µM* | 29 | 16µM* | -5% | 21µM* | -21
CCOc1ccc(S(=O)(=O)N/N=C2/CC(c3ccccc3)Oc3ccccc32)cc1 (stereo not given) | 16µM* | 0 | ? | 3% | 0% | 9
CC(C)n1c(SCC(=O)NCc2ccco2)nnc1C1CC1 | -2% | 15 | -8% | 4% | 13% | -24
O=C(CSc1nnnn1C1CC1)N1CCN(c2cccc(Cl)c2)CC1 | ? | -19 | ? | -2% | 0% | -6
Cc1ccccc1N=Nc1c(O)n(C)c2ccccc12 | 23µM* | 19 | ? | 2% | 6% | -10
CC(=O)N1c2ccc(S(=O)(=O)N3CCC(C(=O)Nc4cccc(F)c4)CC3)cc2CC1C (stereo not given) | ? | -1 | 16µM* | 2% | ? | 1
CC(Oc1ccc(Br)cc1)C(=O)Nc1ccc(S(=O)(=O)N(C)C2CCN(C)CC2)cc1 (stereo not given) | 6.5µM* | -98* | 12µM* | -10% | ? | -16
Cc1c(Cl)cccc1-n1ncc(C(=O)NCCN2CCN(C)CC2)c1C1CCN(C(=O)OC(C)(C)C)CC1 | 26µM* | . | ? | -2% | . | .
O=C(NCc1cccc(C(F)(F)F)c1)c1cc(-c2ccccc2)nn1CC1CC(c2cccnc2)=NO1 (stereo not given) | ? | 12 | -25% | . | . | 49
Cc1ccc2oc(-c3cc(NC(=O)/C=C/c4ccco4)ccc3Cl)nc2c1 | 21µM* | . | ? | 0%[12.3 µM] | . | .
